Experiment [1] in a line: NCI Yeast Anticancer Drug Screen. Data for the rad50 strain (AID 155).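 Note: 0% = growth of vehicle-only cultures of the same strain.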 The following applies: S. cerevisiae rad50 strain growth inhibition; at 50.0 µM; hits give high values. In outline: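 Compounds were tested on a yeast strain with an engineered DNA damage repair alteration; the reported value is growth inhibition normalised to vehicle treatment.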
Experiment [2] in a line: NCI Yeast Anticancer Drug Screen. Data for the mec2-1 strain (AID 157). The following applies: S. cerevisiae mec2-1 strain, at 50.0 µM, hits give high values. In outline: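 Readout is yeast growth inhibition, normalised to vehicle-treated controls, in the mec2-1 strain exposed to compound.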
A short description of experiment [3]: NCI Yeast Anticancer Drug Screen. Data for the sgs1 mgt1 strain (AID 161).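 Note: 0% = growth of cultures given vehicle only.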 The following applies: S. cerevisiae sgs1 mgt1 strain, at 50.0 µM, hits give high values. In outline:
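This yeast growth screen uses a strain with defined DNA-repair lesions; compound-treated growth is compared with vehicle-treated growth.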

Experiment [4] in a line: NCI Yeast Anticancer Drug Screen. Data for the cln2 rad14 strain (AID 165).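 Note: 0% = growth equal to vehicle treated cultures.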 The following applies: S. cerevisiae cln2 rad14 strain, at 50.0 µM, hits give high values. In outline: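 Relative to vehicle controls, growth inhibition of compound-treated cln2 rad14 yeast was recorded.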
Experiment [5] in a line: NCI Yeast Anticancer Drug Screen. Data for the bub3 strain (AID 167). The following applies: S. cerevisiae bub3 mutant strain, at 50.0 µM, hits give high values. In outline:
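Growth of a checkpoint-deficient yeast mutant is measured after compound exposure. Values represent inhibition relative to vehicle.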

Experiment [6] is described as follows: NCI Yeast Anticancer Drug Screen. Data for the mlh1 rad18 strain (AID 175). The note with it: S. cerevisiae mlh1 rad18 strain growth inhibition; at 50.0 µM; hits give high values. The method, boiled down: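 Test agents were incubated with a yeast strain of defined genotype (DNA damage repair defect). Inhibition of growth was derived by comparison with vehicle-exposed cultures.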

About 79,000 compounds went through this panel and 15% of them were active in at least one assay; those are over-represented in the sample as a whole. A number with no mark means an inactive call. Calls of active or inactive are those of the source. Cut-off read from the data, not from the text of the source: active = growth inhibition above about 70%; inactive = the rest.

As for `S=C(Nc1ccccc1)N1CC1`, the growth inhibition in experiment [1] was -7.85%; in experiment [2], -22.3%; in experiment [3], -19.9%; in experiment [4], -11.9%; in experiment [5], -6.15%; in experiment [6], -17.4%.
Turning to `O=[As]c1ccc(C(=O)Cl)cc1` (stereo not given), the growth inhibition in experiment [1] is -2.3%; in experiment [2], -16.4%; in experiment [3], -20.1%; in experiment [4], 2.15%; in experiment [5], -25.3%; in experiment [6], 0.45%.
For `CC12CCC3C4CCC(=O)C=C4CCC3C1CC1CC(=O)OC12` (stereo not given), the growth inhibition in experiment [1] is -4.15%; in experiment [2], 1%; in experiment [3], 0.4%; in experiment [4], -7.95%; in experiment [5] it was 11.7%; in experiment [6], -2.8%.
Regarding `CCCCCCCCCCOP(OCCCCCCCCCC)Oc1ccccc1`, the growth inhibition in experiment [1] was 47.1%; in experiment [2], -4.9%; in experiment [3], 2.1%; in experiment [4], 10.5%; in experiment [5], 0.45%; in experiment [6], 7.45%.
Regarding `O=C(/C=C/c1ccccc1)CCC1C(=O)NC(=S)NC1=O`, the growth inhibition in experiment [1] is -4.05%; in experiment [2], 3.35%; in experiment [3], 27.2%; in experiment [4], 0.4%; in experiment [5], -17.1%; in experiment [6], -34.5%.
As for `C1=CC2CCC1C2`, the growth inhibition in experiment [1] was 15.5%; in experiment [2], 3.75%; in experiment [3], -7.1%; in experiment [4] it was -52%; in experiment [5] it was -5.65%; in experiment [6] it was 7.85%.
Turning to `CS(=O)(=O)Oc1c(Cl)cc(S(=O)(=O)F)cc1Cl`, the growth inhibition is 66.2% in experiment [1]; 75% (active) in experiment [2]; 82.8% (active) in experiment [3]; 45.6% in experiment [4]; 53.5% in experiment [5]; 40.1% in experiment [6].
For the compound `CCCCCCCCCCCCCCCC(=O)OCC(C[As](=O)(O)O)OC(=O)CCCCCCCCCCCCCCC` (stereo not given), the growth inhibition was 26.1% in experiment [1]; 5.9% in experiment [2]; -15.1% in experiment [3]; 9.5% in experiment [4]; -0.15% in experiment [5]; 13.5% in experiment [6].
As to `CCOC(OCC)c1ccccc1.[C-]#[O+].[C-]#[O+].[C-]#[O+].[Cr]`, the growth inhibition in experiment [1] was 25.1%; in experiment [2] it was 21.4%; in experiment [3] it was 33%; in experiment [4], 13.9%; in experiment [5], 32.7%; in experiment [6] it was 8.8%.
Turning to `CN1C2CCC1[C@@H](COC(=O)c1ccccc1)[C@@H](O)C2` (stereo not given in full), the growth inhibition in experiment [1] is -9.15%; in experiment [2] it was -14.6%; in experiment [3] it was -15.6%; in experiment [4], -27.4%; in experiment [5], -3.55%; in experiment [6] it was -61%.
On to `OC(c1ccccc1)C(c1ccccc1)N1CCOCC1` (stereo not given), for which the growth inhibition is -8.45% in experiment [1]; 4.1% in experiment [2]; -1.3% in experiment [3]; 1.65% in experiment [4]; 7.9% in experiment [5]; 9.75% in experiment [6].
Consider `CCN1CCOC(O)(c2cc(Cl)cc(Cl)c2Cl)C1` (stereo not given), for which the growth inhibition is 17.4% in experiment [1]; -11.2% in experiment [2]; 8.9% in experiment [3]; -24.7% in experiment [4]; 26.1% in experiment [5]; 14.8% in experiment [6].
On to `O=[N+]([O-])c1ccc(O)c(C=NCCN=Cc2cc([N+](=O)[O-])ccc2O)c1.[Ni+2]`, for which the growth inhibition in experiment [1] was -30.6%; in experiment [2] it was 5.8%; in experiment [3], -3.9%; in experiment [4], -56.6%; in experiment [5] it was -3.8%; in experiment [6], -22.4%.
For the compound `CNN(C)P(=O)(Oc1ccccc1)N(C)NC`, the growth inhibition was 5.5% in experiment [1]; -7.3% in experiment [2]; -9.15% in experiment [3]; 7.9% in experiment [4]; -2.1% in experiment [5]; -5.15% in experiment [6].
Take `[C-]#[O+].[C-]#[O+].[C-]#[O+].[Mo].c1ccc(P(CC[PH+](CC[PH+](CC[PH+](c2ccccc2)c2ccccc2)c2ccccc2)c2ccccc2)c2ccccc2)cc1` (stereo not given): the growth inhibition in experiment [1] is 30.8%; in experiment [2], 27.5%; in experiment [3], 43.4%; in experiment [4] it was 37.7%; in experiment [5], 32.5%; in experiment [6] it was 44.1%.
Regarding `O=C(CC(=O)C(F)(F)F)c1ccco1.[Co]`, the growth inhibition was -16.5% in experiment [1]; -17.2% in experiment [2]; -16.5% in experiment [3]; -10.5% in experiment [4]; -7.8% in experiment [5]; 3.55% in experiment [6].
For `C[C@@]12CC/C(=N\OCC(=O)O)C=C1CC[C@H]1C2CC[C@]2(C)C1CC[C@H]2O` (stereo not given in full), the growth inhibition in experiment [1] was -9.4%; in experiment [2] it was -2.55%; in experiment [3], -14.6%; in experiment [4] it was -15.8%; in experiment [5] it was 2.75%; in experiment [6], -14.7%.
Take `Brc1ccc(-c2csc3c4ccccc4cc[n+]23)cc1`: the growth inhibition in experiment [1] was 14.6%; in experiment [2], -3.25%; in experiment [3], 12.2%; in experiment [4] it was -2.45%; in experiment [5], 21.8%; in experiment [6], -1.75%.
For the compound `C/C=C1\C[C@@H]2C(OC)Nc3cc(O)c(OC)cc3C(=O)N2C1` (stereo not given in full), the growth inhibition is 77.5% (active) in experiment [1]; 70.7% (active) in experiment [2]; 84% (active) in experiment [3]; 56.9% in experiment [4]; 81.3% (active) in experiment [5]; 31.7% in experiment [6].
For `CCOC(=O)/C(=C\c1ccc(N(C)C)cc1)[Se]c1ccccc1`, the growth inhibition in experiment [1] was 12.7%; in experiment [2], -2.8%; in experiment [3], -0.3%; in experiment [4], 5%; in experiment [5], 18.6%; in experiment [6], 56.4%.
